# Results: ChEMBL document CHEMBL1961873, “Compounds: GSK PKIS; Assays: Nanosyn kinase panel” (2012)
# Molecular target: Vascular endothelial growth factor receptor 2 (Homo sapiens) (UniProt P35968)
# Conditions: at 0.1 µM
# Chain of Vascular endothelial growth factor receptor 2 (Homo sapiens) (P35968 whole entry): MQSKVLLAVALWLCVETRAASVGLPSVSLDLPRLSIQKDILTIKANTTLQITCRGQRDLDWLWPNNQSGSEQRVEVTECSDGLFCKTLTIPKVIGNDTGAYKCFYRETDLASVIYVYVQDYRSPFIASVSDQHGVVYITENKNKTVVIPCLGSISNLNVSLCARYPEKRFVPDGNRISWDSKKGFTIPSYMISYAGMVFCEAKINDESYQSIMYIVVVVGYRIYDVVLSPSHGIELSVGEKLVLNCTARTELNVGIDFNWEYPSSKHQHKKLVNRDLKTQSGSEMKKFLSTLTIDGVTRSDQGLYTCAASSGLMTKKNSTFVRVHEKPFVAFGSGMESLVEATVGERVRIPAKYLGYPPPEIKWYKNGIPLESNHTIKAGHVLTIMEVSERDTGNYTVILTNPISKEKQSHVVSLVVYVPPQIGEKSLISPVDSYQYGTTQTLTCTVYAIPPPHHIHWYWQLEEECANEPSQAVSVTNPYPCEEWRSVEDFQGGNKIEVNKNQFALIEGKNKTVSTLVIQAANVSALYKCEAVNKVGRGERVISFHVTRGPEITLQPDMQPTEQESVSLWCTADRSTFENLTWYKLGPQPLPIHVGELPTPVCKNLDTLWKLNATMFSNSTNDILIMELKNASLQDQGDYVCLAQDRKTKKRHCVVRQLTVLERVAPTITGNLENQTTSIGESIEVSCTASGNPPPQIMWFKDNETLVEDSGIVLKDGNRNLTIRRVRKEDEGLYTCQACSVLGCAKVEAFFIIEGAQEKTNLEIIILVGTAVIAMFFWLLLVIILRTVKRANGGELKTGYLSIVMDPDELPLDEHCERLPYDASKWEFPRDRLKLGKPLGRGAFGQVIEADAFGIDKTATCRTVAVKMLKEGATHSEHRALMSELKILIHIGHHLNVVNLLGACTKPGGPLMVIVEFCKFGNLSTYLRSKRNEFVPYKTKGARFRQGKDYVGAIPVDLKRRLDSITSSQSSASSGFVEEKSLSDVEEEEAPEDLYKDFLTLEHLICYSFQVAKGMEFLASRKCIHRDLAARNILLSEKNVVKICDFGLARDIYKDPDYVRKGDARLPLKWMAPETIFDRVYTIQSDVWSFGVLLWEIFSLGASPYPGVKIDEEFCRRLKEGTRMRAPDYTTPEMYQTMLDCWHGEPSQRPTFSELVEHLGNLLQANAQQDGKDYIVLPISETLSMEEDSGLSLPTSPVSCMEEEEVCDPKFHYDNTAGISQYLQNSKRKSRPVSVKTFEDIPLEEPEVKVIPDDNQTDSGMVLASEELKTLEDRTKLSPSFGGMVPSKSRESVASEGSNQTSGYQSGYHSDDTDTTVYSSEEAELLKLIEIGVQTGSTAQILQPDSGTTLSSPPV
row,SMILES,inhibition [%]
1,CCN(CC)Cc1ccc(Nc2nccc(-c3cnn4ncccc34)n2)cc1,7.19
2,CCC(=O)Nc1ccc(C)c(-c2ccc(C(=O)NCC3CC3)cc2)c1,3.67
3,COc1cc(C)c(N(C)C(=O)CN(C)C)cc1Nc1nc(Nc2cccc(F)c2C(N)=O)c2cc[nH]c2n1,1.87
4,CCc1cccc(CC)c1/C=C/c1cncc(C(=O)NC)c1,6.02
5,COc1ccc2cc(-c3c(-c4ccncc4)nc(-c4ccc(S(C)(=O)=O)cc4C)n3C)ccc2c1,10.7
6,Cc1nnc(-c2ccc(C)c(-c3ccc(C(=O)NCc4ccc(Cl)cc4)cc3)c2)o1,4.61
7,COc1cc(Nc2ncc(-c3ccccc3)o2)cc(OC)c1OC,7.23
8,NCc1ccc(-n2c(-c3nonc3N)nc3cnccc32)cc1,10.5
9,COc1cc2ncn(-c3cc(OCCc4ccccc4)c(C(N)=O)s3)c2cc1OC,3.48
10,O=C1Nc2ccc(I)cc2C1=Cc1cc(Br)c(O)c(Br)c1,5.81
11,C[C@@H](Oc1cc(-n2cnc3ccc(OCC4CCN(C)CC4)cc32)sc1C(N)=O)c1ccccc1Cl,7.07
12,CN(C)CCOc1ccc(-c2cc(-c3ccc4c(c3)CCC4=NO)c(-c3ccncc3)o2)cc1,-0.68
13,O=C1NC(=O)C(c2cccc(Cl)c2)=C1Nc1ccc(Cl)c(C(=O)O)c1,6.04
14,NS(=O)(=O)c1ccc(N/N=C2\C(=O)Nc3ccc(C(=O)NCCCn4ccnc4)cc32)cc1,8.51
15,COc1cc(Nc2ncc3c(C)nc(-c4cccc(C(F)(F)F)c4)n3n2)cc(OC)c1OC,4.26
16,NS(=O)(=O)c1ccc(Nc2cc(-c3ccc(O)c(F)c3)n[nH]2)cc1,4.49

row,SMILES,inhibition [%]
1,CCc1ccc(Oc2nccc(-c3c(-c4ccc(F)cc4)ncn3C3CCNCC3)n2)cc1,5.19
2,CN1CCN(CCCNc2nc3ccc(Oc4ccc(NC(=O)Nc5cc(C(F)(F)F)ccc5F)cc4)cc3[nH]2)CC1,38.6
3,Fc1ccc(-c2ncn(C3CCNCC3)c2-c2ccnc(Oc3ccc(F)c(F)c3)n2)cc1,6.78
4,NC(=O)Cc1ccccc1Oc1nccc(-c2c(-c3ccc(F)cc3)ncn2C2CCNCC2)n1,1.89
5,FC(F)(F)c1cccc(Nc2nccc(-c3cnn4nc(-c5ccccc5)ccc34)n2)c1,0.05
6,COc1cccc(/C=N/Nc2ncnc3c2cnn3-c2cccc(OC)c2)c1,5.88
7,CN(c1ccc(NC(=O)Nc2c(Cl)cccc2Cl)cc1)c1ccnc(Nc2cccc(CS(C)(=O)=O)c2)n1,24.6
8,Cc1ccc(NC(=O)c2ccoc2)cc1-c1ccc(C(=O)NCC2CC2)cc1,15.3
9,COc1cc(Nc2ncc3c(C)nc(-c4cccc(Oc5ccccc5)c4)n3n2)cc(OC)c1OC,2.28
10,CCS(=O)(=O)c1ccc(OC)c(Nc2ncc(-c3cccc(-c4ccccc4F)c3)o2)c1,66.9
11,Cc1ccc(C(=O)NC(C)C)cc1-c1ccc(C(=O)NCC2CC2)cc1,-1.43
12,CS(=O)(=O)CCNCc1ccc(-c2ccc3ncnc(Nc4ccc(OCc5ccccc5)c(Br)c4)c3c2)o1,10.1
13,O=C(Nc1n[nH]c2cc(-c3ccccc3)ccc12)C1CC1,4.79
14,COc1ccc(C2=C(N3CCc4ccccc43)C(=O)NC2=O)cc1,8.98
15,NC(=O)c1cc(-c2ccc(F)cc2)cc(-c2ccncc2)c1N,6
16,COc1cc2ncn(-c3cc(OCc4cccs4)c(C(N)=O)s3)c2cc1OC,14.1

# Molecular target: Vascular endothelial growth factor receptor 2 (Homo sapiens) (UniProt P35968)
# Conditions: at 1 µM
row,SMILES,inhibition [%]
1,CCN(CC)Cc1ccc(Nc2nccc(-c3cnn4ncccc34)n2)cc1,39.1
2,CCC(=O)Nc1ccc(C)c(-c2ccc(C(=O)NCC3CC3)cc2)c1,9.29
3,COc1cc(C)c(N(C)C(=O)CN(C)C)cc1Nc1nc(Nc2cccc(F)c2C(N)=O)c2cc[nH]c2n1,1.78
4,CCc1cccc(CC)c1/C=C/c1cncc(C(=O)NC)c1,8.91
5,COc1ccc2cc(-c3c(-c4ccncc4)nc(-c4ccc(S(C)(=O)=O)cc4C)n3C)ccc2c1,47.8
6,Cc1nnc(-c2ccc(C)c(-c3ccc(C(=O)NCc4ccc(Cl)cc4)cc3)c2)o1,5.62
7,COc1cc(Nc2ncc(-c3ccccc3)o2)cc(OC)c1OC,48
8,NCc1ccc(-n2c(-c3nonc3N)nc3cnccc32)cc1,22.8
9,COc1cc2ncn(-c3cc(OCCc4ccccc4)c(C(N)=O)s3)c2cc1OC,17
10,O=C1Nc2ccc(I)cc2C1=Cc1cc(Br)c(O)c(Br)c1,9.7
11,C[C@@H](Oc1cc(-n2cnc3ccc(OCC4CCN(C)CC4)cc32)sc1C(N)=O)c1ccccc1Cl,36.4
12,CN(C)CCOc1ccc(-c2cc(-c3ccc4c(c3)CCC4=NO)c(-c3ccncc3)o2)cc1,0.23
13,O=C1NC(=O)C(c2cccc(Cl)c2)=C1Nc1ccc(Cl)c(C(=O)O)c1,23.5
14,NS(=O)(=O)c1ccc(N/N=C2\C(=O)Nc3ccc(C(=O)NCCCn4ccnc4)cc32)cc1,34.1
15,COc1cc(Nc2ncc3c(C)nc(-c4cccc(C(F)(F)F)c4)n3n2)cc(OC)c1OC,8.61
16,NS(=O)(=O)c1ccc(Nc2cc(-c3ccc(O)c(F)c3)n[nH]2)cc1,35.3

row,SMILES,inhibition [%]
1,CCc1ccc(Oc2nccc(-c3c(-c4ccc(F)cc4)ncn3C3CCNCC3)n2)cc1,13.5
2,CN1CCN(CCCNc2nc3ccc(Oc4ccc(NC(=O)Nc5cc(C(F)(F)F)ccc5F)cc4)cc3[nH]2)CC1,71.9
3,Fc1ccc(-c2ncn(C3CCNCC3)c2-c2ccnc(Oc3ccc(F)c(F)c3)n2)cc1,11.5
4,NC(=O)Cc1ccccc1Oc1nccc(-c2c(-c3ccc(F)cc3)ncn2C2CCNCC2)n1,3.48
5,FC(F)(F)c1cccc(Nc2nccc(-c3cnn4nc(-c5ccccc5)ccc34)n2)c1,6.02
6,COc1cccc(/C=N/Nc2ncnc3c2cnn3-c2cccc(OC)c2)c1,11.2
7,CN(c1ccc(NC(=O)Nc2c(Cl)cccc2Cl)cc1)c1ccnc(Nc2cccc(CS(C)(=O)=O)c2)n1,56.3
8,Cc1ccc(NC(=O)c2ccoc2)cc1-c1ccc(C(=O)NCC2CC2)cc1,62
9,COc1cc(Nc2ncc3c(C)nc(-c4cccc(Oc5ccccc5)c4)n3n2)cc(OC)c1OC,3.61
10,CCS(=O)(=O)c1ccc(OC)c(Nc2ncc(-c3cccc(-c4ccccc4F)c3)o2)c1,89.5
11,Cc1ccc(C(=O)NC(C)C)cc1-c1ccc(C(=O)NCC2CC2)cc1,0.78
12,CS(=O)(=O)CCNCc1ccc(-c2ccc3ncnc(Nc4ccc(OCc5ccccc5)c(Br)c4)c3c2)o1,11.1
13,O=C(Nc1n[nH]c2cc(-c3ccccc3)ccc12)C1CC1,12.6
14,COc1ccc(C2=C(N3CCc4ccccc43)C(=O)NC2=O)cc1,14.5
15,NC(=O)c1cc(-c2ccc(F)cc2)cc(-c2ccncc2)c1N,6.66
16,COc1cc2ncn(-c3cc(OCc4cccs4)c(C(N)=O)s3)c2cc1OC,50.5
